# Data from PubChem BioAssay (Tox21).
# Results filed as inconclusive are left out. Where a call stands in place of a potency, no number is given. Values without a mark were called inactive. Calls of active or inactive are those of the source. Calls come from the whole dose curve; as a rule, active = well fitted cell-killing curve with a large enough effect in the repeat runs; inconclusive = weak or mixed curves, or effect the other way; inactive = flat fitted curve, though single readings scatter.
# Tests used:
# [1] = cAMP Responsive Elements (CRE) small molecule antagonists, cell-based qHTS assay: qHTS cell viability counter screen (AID 2060913); conditions: CRE-bla HEK293T viability, CellTiter-Glo luminescence, 5 h; series mostly up to 92.4 µM; note: nearly all actives have a fitted effect of over 40% in size
# How it was run: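 Steps: cells plated and held 18 hrs at 37 C/5% CO2; compounds and NKH477 (0.25 uM final) added; 3 hrs incubation; reporter substrate read; CellTiter-Glo added to measure cytotoxicity by luminescence.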
# [2] = cAMP Responsive Elements (CRE) small molecule agonists, cell-based qHTS assay: qHTS cell viability counter screen (AID 2060914); conditions: CRE-bla HEK293T viability, CellTiter-Glo luminescence, 5 h; series mostly up to 92.4 µM; note: nearly all actives have a fitted effect of over 50% in size
# How it was run: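 In the same wells as the reporter read, viability of CRE-bla HEK 293T cells was quantified by CellTiter-Glo luminescence after a 3 h compound exposure.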
# Potency is the fitted concentration of half-maximal effect.
Structure (SMILES),Potency [1],Potency [2],"viability change, negative = cytotoxic [1]","activity change, negative = cytotoxicity [2]"
CCCCCCCCCCOC(C)=O,inactive,inactive,–,–
COc1c2occc2c(OC)c2c(=O)cc(C)oc12,inactive,inactive,–,–
COc1c2ccoc2cc2oc(=O)ccc12,inactive,inactive,–,–
CC(=O)Nc1ccccc1,inactive,inactive,–,–
CCc1nc(N)nc(N)c1-c1ccc(Cl)cc1,inactive,inactive,–,–
N[C@@H](Cc1cc(I)c(Oc2ccc(O)c(I)c2)c(I)c1)C(=O)O,inactive,inactive,–,–
CC(=O)CCc1ccc(O)cc1,inactive,inactive,–,–
CCOc1ccc(NC(C)=O)cc1N,inactive,inactive,–,–
O=C(Nc1ccc(Cl)cc1)Nc1ccc(Cl)c(Cl)c1,inactive,inactive,–,–
CCN1CCC[C@H]1CNC(=O)c1c(OC)ccc(Br)c1OC,inactive,inactive,–,–
COc1nccnc1NS(=O)(=O)c1ccc(N)cc1,inactive,inactive,–,–
Cc1ccc(S(=O)(=O)Oc2ccc(N=Nc3ccc(-c4ccc(N=Nc5c(O)ccc6cc(S(=O)(=O)O)cc(S(=O)(=O)O)c56)c(C)c4)cc3C)cc2)cc1,inactive,inactive,–,–
CCCCCCCCCCCCCC(=O)OC,inactive,inactive,–,–
Cc1cnc(C)c(C)n1,inactive,inactive,–,–
CNC(=S)NC,inactive,inactive,–,–
O=S(=O)(O)SSS(=O)(=O)O,inactive,inactive,–,–
C[C@H]1C[C@@H](O)CC(C)(C)C1,inactive,inactive,–,–
C[C@@H]1CC(=O)NN=C1c1ccc(NN=C(C#N)C#N)cc1,inactive,inactive,–,–
COC(=O)C1CCC(C(=O)OC)CC1 (centres undefined),inactive,inactive,–,–
C[Si](C)O[Si](C)C,inactive,inactive,–,–
CO[C@@H]1[C@@H](O[C@@H]2O[C@H](C)[C@@H](O[C@H]3C[C@@](C)(O)[C@@H](O)[C@H](C)O3)[C@H](N(C)C)[C@H]2O)[C@@H](CC=O)C[C@@H](C)[C@@H](O[C@@H]2CC[C@H](N(C)C)[C@@H](C)O2)/C=C/C=C/C[C@@H](C)OC(=O)C[C@H]1OC(C)=O,inactive,inactive,–,–
CC(C)(CC(=O)O)C(=O)O,inactive,inactive,–,–
CCCCCCCCSCc1cc(C)c(O)c(CSCCCCCCCC)c1,inactive,inactive,–,–

Structure (SMILES),Potency [1],Potency [2],"viability change, negative = cytotoxic [1]","activity change, negative = cytotoxicity [2]"
CC(=O)OCCC1CCCCC1,inactive,inactive,–,–
O=C(OCCOCCOCCOC(=O)c1ccccc1)c1ccccc1,inactive,inactive,–,–
Nc1cc(S(=O)(=O)O)ccc1O,inactive,inactive,–,–
CCCCCCCCCCC,inactive,inactive,–,–
CC/C=C\CCOC(=O)c1ccccc1O,inactive,inactive,–,–
COC(=O)C1=C(C)NC(C)=C(C(=O)OCC(C)=O)C1c1ccccc1[N+](=O)[O-] (centres undefined),inactive,inactive,–,–
c1ccsc1,inactive,inactive,–,–
N#CCc1ccc(Cl)cc1Cl,inactive,inactive,–,–
C/C=C/c1ccc(OC)cc1,inactive,inactive,–,–
CCCCCCOc1cc(C)c(O)c(C)c1C,55.1 µM (active),inactive,–,–
CCC1(c2cnc[nH]2)Cc2ccccc2C1,inactive,inactive,–,–
CCCCC(CC)COS(=O)(=O)O (centres undefined),inactive,inactive,–,–
CCc1nn(C2CCCCC2)c2cc(C3(C#N)CCC(C(=O)O)CC3)ccc12 (centres undefined),inactive,inactive,–,–
CN1CCC(=C2c3ccccc3CCc3sccc32)CC1,inactive,inactive,–,–
C[Si](Cl)(c1ccccc1)c1ccccc1,inactive,inactive,–,–
O=C1Nc2ccccc2C1(c1ccc(O)cc1)c1ccc(O)cc1,inactive,inactive,–,–
C=C(C)CC(C)(C)C,inactive,inactive,–,–
O=C(COc1ccc(Cl)cc1)N1CCN(Cc2ccc3c(c2)OCO3)CC1,inactive,inactive,–,–
C=CC(=O)CCCCC,inactive,inactive,–,–
CN/C(=C\[N+](=O)[O-])NCCSCc1csc(CN(C)C)n1,inactive,inactive,–,–
CCOC(=O)COC(=O)c1cc(Oc2ccc(C(F)(F)F)cc2Cl)ccc1[N+](=O)[O-],inactive,inactive,–,–
CCCCOC(=O)C(C)Oc1ccc(Oc2ccc(C(F)(F)F)cn2)cc1 (centres undefined),inactive,inactive,–,–
CC1c2ccccc2CN1NC(=O)c1ccc(Cl)c(S(N)(=O)=O)c1 (centres undefined),inactive,inactive,–,–

Structure (SMILES),Potency [1],Potency [2],"viability change, negative = cytotoxic [1]","activity change, negative = cytotoxicity [2]"
CCc1nccnc1CC,–,–,0.102% [at 18.9 µM],11.2% [at 18.9 µM]
COCCCN1CCC(NC(=O)c2cc(Cl)c(N)c3c2OCC3)CC1,inactive,inactive,–,–
CCCCCCCCCCCC(=O)OCC(C)OC(=O)CCCCC(=O)O (centres undefined),inactive,inactive,–,–
CCCCN1C(=O)[C@@H]([C@H](O)C2CCCCC2)NC(=O)C12CCN(Cc1ccc(Oc3ccc(C(=O)O)cc3)cc1)CC2,inactive,inactive,–,–
CC(C)(C)C(=O)NCCCC(=O)O,inactive,inactive,–,–
Cc1ccc(Cl)cc1Cl,inactive,inactive,–,–
Cc1cccc(C)c1OCC(C)N (centres undefined),inactive,inactive,–,–
Clc1ccc2n[nH]nc2c1,inactive,inactive,–,–
c1cc(C(c2ccc(OCC3CO3)cc2)c2ccc(OCC3CO3)cc2)ccc1OCC1CO1 (centres undefined),inactive,inactive,–,–
C=CC(=O)OCCCCCCCCCC,inactive,inactive,–,–
Cn1cnc([N+](=O)[O-])c1Sc1ncnc2nc[nH]c12,inactive,inactive,–,–
O=C1CC2CC1C1CCCC21 (centres undefined),inactive,inactive,–,–
CN1[C@@H]2CC[C@H]1CC(OC(=O)C(CO)c1ccccc1)C2 (some centres undefined),inactive,inactive,–,–
CCN1CCN(c2cc3c(cc2F)c(=O)c(C(=O)O)cn3C2CC2)CC1,inactive,inactive,–,–
Nc1ccc(F)cc1F,inactive,inactive,–,–
Cc1ccc(C(C)(C)O)cc1,inactive,inactive,–,–
CC(C)(C)c1ccc(C(=O)CCCCl)cc1,inactive,inactive,–,–
CC(C)=O,inactive,25 µM (active),–,–
CC(=O)OCC(=O)[C@@]1(OC(C)=O)[C@@H](C)C[C@H]2[C@@H]3C[C@H](F)C4=CC(=O)C=C[C@]4(C)[C@@]3(F)[C@@H](O)C[C@@]21C,inactive,inactive,–,–
O=c1[nH]c(=O)n([C@H]2CCCO2)cc1F,inactive,inactive,–,–
N#CSc1ccc(N)c([N+](=O)[O-])c1,inactive,inactive,–,–
C[C@H](CS)C(=O)N1CCC[C@H]1C(=O)O,inactive,inactive,–,–
OC1(c2ccc(Cl)cc2)CCNCC1,inactive,inactive,–,–

Structure (SMILES),Potency [1],Potency [2],"viability change, negative = cytotoxic [1]","activity change, negative = cytotoxicity [2]"
CC(=O)OCC(COC(C)=O)OC(C)=O,inactive,inactive,–,–
CO[Si](CCCNCCC[Si](OC)(OC)OC)(OC)OC,inactive,inactive,–,–
CC(C=O)Cc1ccc(C(C)(C)C)cc1 (centres undefined),inactive,inactive,–,–
CC(C)NCC(O)COc1cccc2ccccc12 (centres undefined),inactive,inactive,–,–
COC(=O)C1=C(C)NC(C)=C(C(=O)O[C@@H]2CCCN(Cc3ccccc3)C2)[C@@H]1c1cccc([N+](=O)[O-])c1,inactive,inactive,–,–
CC(C)(Oc1ccc(Cl)cc1)C(=O)O,inactive,inactive,–,–
CC(C)=CCC[C@](C)(O)[C@@H]1CC=C(C)CC1,inactive,inactive,–,–
CC(C)CCCC(C)N (centres undefined),inactive,inactive,–,–
CCCCC(CC)COC(=O)C(C#N)=C(c1ccccc1)c1ccccc1 (centres undefined),inactive,inactive,–,–
Cc1nc(Nc2ncc(C(=O)Nc3c(C)cccc3Cl)s2)cc(N2CCN(CCO)CC2)n1,inactive,inactive,–,–
COc1cc(C(=O)OC(COCCC(C)C)CN2CCOCC2)cc(OC)c1OC (centres undefined),inactive,inactive,–,–
O[C@@H](c1cc(C(F)(F)F)nc2c(C(F)(F)F)cccc12)[C@H]1CCCCN1,inactive,inactive,–,–
C=C1C[C@]23C[C@@]1(O)CC[C@H]2[C@@]12C=C[C@H](O)[C@@](C)(C(=O)O1)[C@H]2[C@@H]3C(=O)O,inactive,inactive,–,–
C=C(C)[C@@H]1CC=C(C)CC1,inactive,inactive,–,–
CCCCC(C=O)CC (centres undefined),inactive,inactive,–,–
CC(C)(C(=O)c1cccnc1)c1cccnc1,inactive,inactive,–,–
c1ccc(Cc2ccccc2)cc1,inactive,inactive,–,–
CC(C)c1ccc2oc3nc(N)c(C(=O)O)cc3c(=O)c2c1,inactive,inactive,–,–
CCCc1ccccc1,inactive,inactive,–,–
NS(=O)(=O)c1ccc(Cl)c(S(N)(=O)=O)c1,inactive,inactive,–,–
COCC(C)OC(C)=O (centres undefined),inactive,inactive,–,–
COc1cc2c(cc1OC)C(=O)CC2,inactive,inactive,–,–
O=[N+]([O-])c1cccc(Cl)c1Cl,inactive,inactive,–,–

Structure (SMILES),Potency [1],Potency [2],"viability change, negative = cytotoxic [1]","activity change, negative = cytotoxicity [2]"
CC(=O)CC(C)(C)O,inactive,inactive,–,–
O=C(N[C@@H](Cc1ccccc1)[C@@H](O)C(=O)N1C[C@@H](O)[C@@H](O)C1)c1cc2cc(Cl)ccc2[nH]1,inactive,inactive,–,–
CC(C)C(=O)C(C)C,inactive,inactive,–,–
NC(=O)Cc1cccc2ccccc12,inactive,inactive,–,–
COc1ccccc1OC(=O)Oc1ccccc1OC,inactive,inactive,–,–
CC(C)(C)C(=O)CC(=O)C(C)(C)C,inactive,inactive,–,–
O=[N+]([O-])C(CO)(CO)CO,inactive,inactive,–,–
CCCCCCCCCCCCCOC(=O)CCSCCC(=O)OCCCCCCCCCCCCC,–,–,3.07% [at 18.9 µM],-4.92% [at 18.9 µM]
C=C(C)C(=O)OC,inactive,inactive,–,–
CCCCCCCCOCCC#N,inactive,inactive,–,–
CC(C)C(=O)OC/C=C/c1ccccc1,inactive,inactive,–,–
CCC(CC)C(=O)O,inactive,inactive,–,–
CC(C)(Oc1ccc(CCNC(=O)c2ccc(Cl)cc2)cc1)C(=O)O,inactive,inactive,–,–
C=CC(C)(O)CC/C=C(\C)CCC=C(C)C (centres undefined),inactive,inactive,–,–
COc1ccccc1N1CCN(CC(O)COc2cccc3ccccc23)CC1 (centres undefined),inactive,inactive,–,–
CCCCCCCCCCCCSCCOCCO,inactive,inactive,–,–
CCN(CC)CCOCCOC(=O)C1(c2ccccc2)CCCC1,inactive,inactive,–,–
N=C(N)c1ccccc1,inactive,inactive,–,–
CCOC(=O)C1=C(C)NC(C)=C(C(=O)OC)C1c1cccc(Cl)c1Cl (centres undefined),inactive,inactive,–,–
Cc1nc([N+](=O)[O-])cn1-c1ccc([N+](=O)[O-])cc1,inactive,inactive,–,–
